Assay results as given in PubChem BioAssay AID2540 (Sanford-Burnham Center for Chemical Genomics, 2010).
Screen size: about 330,000 compounds; about 4,100 (1.2%) were called active. Shown is part of a subset that was picked to be rich in actives. Unmarked numbers belong to inactive results. Cut-off read from the data, not from the text of the source: active = inhibition above about 50%; inactive = the rest.

target: Sentrin-specific protease 8 (Homo sapiens) (UniProt Q96LD8); assay: blockers of human SENP8 peptidase activity – biochemical, luminescence, primary screen (AID 2540); details: purified SENP8, Z-RLRGG-aminoluciferin cleavage, at 10 µM, stronger effect = higher value
Sequence (Q96LD8 whole entry, looked up): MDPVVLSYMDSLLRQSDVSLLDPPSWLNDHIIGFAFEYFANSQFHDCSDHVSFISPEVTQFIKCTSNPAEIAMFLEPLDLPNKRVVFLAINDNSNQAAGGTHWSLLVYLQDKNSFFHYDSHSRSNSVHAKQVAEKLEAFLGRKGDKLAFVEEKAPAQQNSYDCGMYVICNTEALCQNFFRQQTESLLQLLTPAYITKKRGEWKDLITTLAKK

SMILES | inhibition
O=C(Nc1ccccc1)OCc1cn(-c2ccc(Cl)cc2)nn1 | -2.31%
CC(C)(C)C(=O)CSc1ccc(S(=O)(=O)N2CCCC2)cn1 | 0.226%
O=C(CN1C(=O)NC2(CCOc3ccccc32)C1=O)Nc1cccc([N+](=O)[O-])c1 (stereo not given) | 7.44%
COc1cc(N=Cc2c(O)c3ccccc3oc2=O)c(OC)cc1Cl | 20%
O=C1/C(=C/c2cccs2)CCc2ccccc21 | 96.5% (active)
O=C(c1ccc(S(=O)(=O)c2ccccc2)cc1)N1CCCCCC1 | -5.04%
COc1ccc(OC)c(NC(=O)c2cnn(-c3ccccc3Cl)c2NC(=O)c2ccco2)c1 | 7.71%
S=c1[nH]nc(-c2cc(-c3ccsc3)n[nH]2)n1-c1ccccc1 | 2.29%
CCn1c(CC(=O)Nc2ccccc2)nnc1SCC(=O)N1CCOCC1 | 3.84%
Cc1nonc1C(=O)N/N=C/c1ccc(O)cc1 | 97.5% (active)
COc1ccc(C(=O)Nc2ccc(C3(C#N)CCCC3)cc2)cc1OC | 92.8% (active)
COc1ccccc1OCC(=O)O/N=C(\N)c1ccccn1 | -6.27%
COc1ccc(Nc2nc(-c3ccccc3)cs2)cc1 | 82.8% (active)
COc1ccc(C(=O)NC(=S)Nc2ccc(Cl)cn2)cc1OC | -13.1%
CCCCCc1ccc(-c2ccc(OCC)cc2)nc1 | -5.58%
O=C(O)/C=C/C(=O)NNc1ccc([N+](=O)[O-])cc1 | 69.3% (active)
COC(=O)c1ccc(Sc2ccc(F)cc2)c(N)c1 | -1.32%
Cc1ccc(C(=O)NNC(=O)c2ccc3c(c2)OCCO3)cc1 | 5.52%
COc1ccc(C(=O)Nc2ccc(F)cc2F)cc1 | 65.2% (active)
O=C(CN(c1ccccc1)S(=O)(=O)c1ccc(Cl)cc1)Nc1ccccc1C(=O)N1CCCC1 | 2.45%
COc1ccccc1C1=CC(=O)C[C@H](c2ccc(F)cc2)C1 | -4.36%
COc1ccc(C(=O)Nc2cccc(S(C)(=O)=O)c2)cc1 | -4.36%
O=C(Nc1ccc(N2CCOCC2)cc1)c1cccc(S(=O)(=O)N2CCOCC2)c1 | -6.21%
O=C(c1ccccc1)C(Cn1cncn1)C(Sc1ccccc1)c1ccccc1 (stereo not given) | -0.476%
CCN(CC)S(=O)(=O)c1ccc(-c2cn3ccc(C)cc3n2)cc1 | -1.4%

SMILES | inhibition
O=[N+]([O-])c1ccc2c(c1)Nc1nc3ccccc3nc1N2 | -4.07%
O=C(O)/C=C/c1ccc2c(c1)OCCO2 | 1.06%
Cn1cccc1Cc1nnc(SCC(=O)NCc2ccc3c(c2)OCO3)n1CCc1ccccc1 | 2.69%
CN1C(=O)CC(c2ccccc2)C1=O (stereo not given) | 1.07%
Cc1nc(COc2cc3oc(=O)cc(C)c3cc2Cl)cs1 | -13.3%
CC/C(Cc1ccccc1)=N/NC(=O)CCn1nnc2ccccc21 | 2.91%
CSCc1ccc(C(=O)Nc2cc(C)cc(C)c2)cc1 | 72.8% (active)
CN(Cc1nc2ccccc2s1)C(=O)c1ccc(F)cc1 | -4.17%
Fc1ccc2nc(Nc3nc4c(s3)CCCC4)sc2c1 | 3.05%
COc1ccc(OCC(=O)NCCS(=O)(=O)N2CCN(c3ccc(F)cc3)CC2)cc1 | 1.89%
COc1cccc(-c2nc3cc(C)ccc3o2)c1 | 96.2% (active)
Fc1ccc(COc2cccc(-c3n[nH]c(=S)o3)c2)cc1 | 26.4%
CCC(CO)Oc1cc(NCc2ccccc2)c2ncn(C3CCCC3)c2c1 (stereo not given) | -0.274%
COCc1nnc(NC(=O)c2ccc3c(c2)OCO3)s1 | 0.871%
COc1cccc(Nc2nc(N)c([N+](=O)[O-])c(NCc3ccco3)n2)c1 | -2.27%
CCOC(=O)c1sc(NC(=O)c2ccncc2)nc1C | 88.2% (active)
CC(C)c1c(C(=O)N/N=C/c2ccc(-c3ccccc3)cc2)nnn1-c1nonc1N | 9.04%
COc1ccc2c(c1OC)C(=O)OC2Nc1nc(-c2ccccc2)cs1 (stereo not given) | 1.85%
O=C1c2ccccc2C(=O)N1CCC#Cc1ccc2cc(C3(O)CCCCC3)oc(=O)c2c1 | -2.91%
CC(=O)c1cnc(SCC(=O)O)nc1C | 6.9%
COC(=O)C1=C(N)Oc2cc(C)[nH]c(=O)c2C1c1ccc(Cl)cc1 (stereo not given) | 3.38%
C=CCN(C(=O)Nc1ccc2c(c1)nc(C)n2C)c1ccccc1 | 0.305%
O=S(=O)(Nc1ccc2nc(N3CCOCC3)sc2c1)c1ccccc1 | 9%
O=C(COC(=O)c1ccc(F)cc1)Nc1ccc2c(c1)OCO2 | -15.4%
COc1cccc(NC(=O)c2ccc3c(SCC(=O)O)c4c(nc3c2)CCCC4)c1 | -3.32%
